Laboratory results as given in PubChem BioAssay (EPA / NIEHS).
Where “and” joins values, the source holds several entries; their conditions need not be identical. Equal values may be shown once. A structure can be active in one record and inactive in another. Calls of active or inactive are those of the source. Rule for the calls: active = hit-call score of the fitted dose curve at least 0.9, where 1 is the maximum; inactive = score below 0.9.

Read-out: Thrombomodulin, THBD (gene 7056)
Assay: BSK_3C_Thrombomodulin: BioMAP Diversity Plus: 3C Assay for Thrombomodulin Biomarker Activity (AID 2283029)
Settings: primary human endothelial cells (HUVEC); actives raise or lower the signal
Experimental: BSK_3C is a cell-based, multiplexed-readout assay that uses umbilical vein endothelium, a human vascular primary cell, with measurements taken at 24 hours after chemical dosing in a 96-well plate.BSK_3C_Thrombomodulin is an assay component measured in the BSK_3C assay. It measures Thrombomodulin antibody related to regulation of gene expression using ELISA technology.Data from the assay component BSK_3C_Thrombomodulin was analyzed into 1 assay endpoint. This assay endpoint, BSK_3C_Thrombomodulin, was analyzed with bidirectional fitting relative to DMSO as the negative control and baseline of activity. Using a type of binding reporter, gain or loss-of-signal activity can be used to understand changes in the signaling as they relate to the gene THBD. Furthermore, this assay endpoint can be referred to as a primary readout, because this assay has produced multiple assay endpoints where this one serves a signaling function. To generalize the intended target to other relatable targets, this assay endpoint is annotated to the gpcr intended target family, where the subfamily is rhodopsin-like receptor.
The levels of cell surface (or secreted, indicated by the prefix "s") biomarker endpoints were measured by ELISA. Overt cytotoxicity to cells in confluent adherent cultures (all systems other than the BT system) was assessed by measuring total protein levels using sulforhodamine B (SRB) staining in parallel cultures at the time of biomarker measurements, indicated as SRB endpoints. For proliferation assays for adherent cell types, individual cell types are cultured at sub-confluence and relative cell numbers quantified by SRB staining at time points optimized for each system (48 h: 3C and CASM3C systems; 72 h: BT and HDF3CGF systems; 96 h: SAg system). SRB was performed by staining cells with 0.1% SRB after fixation with 10% TCA and reading wells at 560 nm.Viability and proliferation of PBMC (T cells) was quantified by Alamar Blue reduction for the SAg and BT systems. For PBMC viability (referred to as PBMC Cytotoxicity within the assay endpoint names), cells were plated (75,000/well in a 96-well plate) and then chemical samples added for 1 h before addition of activators, SEB and TSST-1 (20 ng/mL final concentration each). Cells were incubated for 90 h. Then, Alamar Blue (20 uL/well) (Invitrogen, Cat DAL1100) was added for 6 h, and the plates were read with a fluorescence microplate reader at 546/580 nm (excitation/emission). For PBMC proliferation, cells were plated and activated as above but incubated for only 16 h prior to addition of Alamar Blue. Plates were read after 6 h.

| SMILES | outcome | AC50 |
| --- | --- | --- |
| CCCCCCC(C)OC(=O)CCCCC(=O)OC(C)CCCCCC (stereo not given) | inactive | – |
| CCc1c(Br)c(Br)c(Br)c(Br)c1Br | inactive | – |
| CO[Si](OC)(c1ccccc1)c1ccccc1 | inactive | – |
| CCO[Si](CCC(F)(F)C(F)(F)C(F)(F)C(F)(F)C(F)(F)C(F)(F)F)(OCC)OCC | inactive | 0.638 µM (active) |
| C=C(C)C(=O)OCC(F)(F)C(F)(F)C(F)(F)C(F)(F)C(F)(F)C(F)(F)C(F)(F)F | inactive | – |
| CCc1ccc(C(c2ccc(CC)cc2)C(Cl)Cl)cc1 | inactive | – |
| O=C(O)C(F)(F)C(F)(F)OC(F)(F)F | inactive | – |
| FC(F)(I)C(F)(F)C(F)(F)C(F)(F)I | inactive | – |
| FC1CC(F)(F)C(F)(F)C1(F)F (stereo not given) | inactive | – |
| OCC(F)(F)C(F)(F)C(F)(F)C(F)(F)C(F)(F)C(F)(F)F | inactive | – |
| C=CC(=O)OCC(F)(F)C(F)(F)C(F)(F)C(F)(F)C(F)(F)C(F)(F)C(F)(F)F | inactive | – |
| O=C(CC(=O)C(F)(F)C(F)(F)F)C(F)(F)F | inactive | – |
| O=S(=O)(OCC(F)F)C(F)(F)F | inactive | – |
| CC(C)(C)C(=O)CC(=O)C(F)(F)C(F)(F)C(F)(F)F | – | 41.2 µM (active) and 47.3 µM (active) |
| FC(F)(F)C(F)(F)C(F)(F)C(F)(F)CCI | inactive | – |
| FC(F)(F)C(F)(F)C(F)(F)CI | inactive | – |
| O=S(=O)(OCCOC(F)(F)F)C(F)(F)F | inactive | – |
| O=C(O)C(F)(F)C(F)(F)C(F)(F)C(F)(F)C(F)(F)C(F)(F)C(F)(F)C(F)(F)C(F)(F)C(F)F | – | 49.3 µM (active) and 46.1 µM (active) |
| CCCCCCCCC(F)(F)C(F)(F)C(F)(F)C(F)(F)C(F)(F)C(F)(F)F | inactive | – |

| SMILES | outcome | AC50 |
| --- | --- | --- |
| Cc1ccc(S(=O)(=O)OCC(F)(F)C(F)(F)C(F)(F)C(F)(F)C(F)(F)C(F)F)cc1 | inactive | – |
| NC(=O)C(F)(F)C(F)(F)C(F)(F)C(F)(F)F | inactive | 38.8 µM (active) |
| O=C(O)C(F)(F)C(F)(F)C(F)(F)C(F)(F)F | inactive | 31.2 µM (active) |
| CCCCCCCCCCCCCCCC[N+](C)(C)Cc1ccccc1 | – | 5.17 µM (active) |
| CCCCNc1ccccc1 | inactive | – |
| OCCCC(F)(F)C(F)(F)C(F)(F)C(F)(F)C(F)(F)C(F)(F)C(F)(F)F | inactive | – |
| CCN(CC)c1ccc2c(C)cc(=O)oc2c1 | inactive | – |
| CCCCCCCOC(=O)c1ccccc1C(=O)OCCCCCCC | inactive | – |
| FC(F)(F)C(F)(F)C(F)(F)C(F)(F)C(F)(F)CCI | inactive | – |
| OCCCC(F)(F)C(F)(F)C(F)(F)F | inactive | – |
| FC(F)(F)C(F)(F)CNCC(F)(F)C(F)(F)F | inactive | – |
| Nc1ccc([N+](=O)[O-])cc1O | inactive | – |
| FC(F)(F)C(F)(F)C(F)(F)C(F)(F)C(F)(F)C(F)(F)C(F)(F)C(F)(F)F | inactive | – |
| C=CC(=O)OCC(F)(F)C(F)(F)C(F)(F)C(F)(F)COC(=O)C=C | inactive | – |
| N=C(N)C(F)(F)C(F)(F)C(F)(F)C(F)(F)C(F)(F)C(F)(F)C(F)(F)F | inactive | – |
| O=C(O)C(F)(OC(F)(F)C(F)(OC(F)(F)C(F)(OC(F)(F)C(F)(F)C(F)(F)F)C(F)(F)F)C(F)(F)F)C(F)(F)F (stereo not given) | inactive | – |
| O=P(O)(O)OCCC(F)(F)C(F)(F)C(F)(F)C(F)(F)C(F)(F)C(F)(F)F | inactive | – |
| O=C(O)C(F)(F)C(F)(F)C(F)(F)F | inactive | – |
